For 21 compounds, Inhibition results are on record in ChEMBL document CHEMBL4513146, “CO-ADD screening of Karazin Kharkiv National University (Ukraine) compounds”.

SMILES strings stand for the structures. Out of some 21,000 compounds screened, fewer than 10 showed an effect of 50% or more. These entries were drawn from the full list. Results with a measured potency or affinity are listed apart.

In this experiment the test system is Acinetobacter baumannii. To be noted: Concentration 32 ug.mL-1;; ASSAY_TEST Inhibition of Bacterial Growth; detection method Absorption (OD600); MEDIA CAMHB; plate type 384well; NBS; CORNING #3640; time 18 hr.
Regarding `Cc1ccc(NC(=O)Cn2nc3c4c5c(sc4ncn3c2=O)CCCC5)c(Cl)c1`, the Inhibition is -9.66%.
The figure for `COc1cccc(-n2ccn3c(SCC(=O)c4ccc(C)cc4)nnc3c2=O)c1` is -4.26%.
Take `COc1ccc(-c2cc3c4nn(CC(=O)Nc5cc(OC)cc(OC)c5)c(=O)n4ccn3n2)cc1`: the Inhibition was -11.34%.
Then `CCc1nnc2c(S(=O)(=O)N(Cc3cccc(C)c3)c3cccc(Cl)c3)cccn12`, with 8.48%.
The figure for `CCOc1ccc(C(=O)Cn2nc3n(CCC(C)C)c(=O)c4sccc4n3c2=O)cc1` is 1.79%.
The figure for `O=C(CSc1nnc2c(=O)n(-c3ccc(Br)cc3)ccn12)Nc1cc(F)ccc1F` is 0.45%; for `CCOc1ccc(-n2ccn3c(SCC(=O)c4ccc(C)cc4)nnc3c2=O)cc1` it is 4.11%; for `CCOc1ccc(NC(=O)Cn2nc3c(Oc4ccc(C)cc4)nccn3c2=O)cc1` it is 0.89%.
As to `CCc1nnc2ccc(S(=O)(=O)N(Cc3ccc(OC)cc3)c3cccc(F)c3)cn12`, the Inhibition is recorded as -12.55%.
The figure for `COc1ccc(NC(=O)Cn2nc3c4c5c(sc4ncn3c2=O)CCCC5)cc1` is -5.35%.
Then `COc1ccccc1NC(=O)Cn1nc2c3c4c(sc3ncn2c1=O)CCCC4`, with -5.75%; and `O=C(CSc1nnc2c(=O)n(-c3cccc(F)c3)ccn12)Nc1ccc(Br)cc1`, with 3.4%; and `COc1cccc(Oc2nccn3c(=O)n(CC(=O)Nc4ccc5c(c4)OCO5)nc23)c1`, with 0%.
For the compound `Cc1ccc(-c2ccc3nn(CC(=O)Nc4ccc(C#N)cc4)c(=O)n3n2)cc1C`, the Inhibition was found to be 6.14%.
For the compound `CCCc1nnc2c(=O)n(CC(=O)Nc3ccc(C(C)=O)cc3)c3ccccc3n12`, the Inhibition is given as 9.58%.
The figure for `Cc1ccc(-c2cc3c4nnc(SCC(=O)Nc5ccc(C#N)cc5)n4ccn3n2)cc1` is -8.65%; for `CCOc1ccc(NC(=O)Cn2nc3c(Oc4cccc(OC)c4)nccn3c2=O)cc1` it is 5.77%.
The figure for `Cc1ccc(F)cc1NC(=O)CSc1nc2ccccc2n2c(C)nnc12` is 5.49%.
Then `Cc1ccc(Oc2nccn3c(=O)n(CC(=O)Nc4ccc(C)cc4Br)nc23)cc1`, with 2.31%; and `CCCCn1c(=O)c2sccc2n2c(=O)n(CC(=O)c3ccc(C)cc3C)nc12`, with -4.56%; and `O=C(Cn1nc2nc(Nc3ccc(F)cc3)ccn2c1=O)Nc1cc(F)ccc1F`, with 12.46%.
